Bioassay records from PubChem.
Only some compounds are listed: those with a hit (about 32% of all), similar ones and a draw of the others.
PostGolgi ctrl = growth of the yeast control strain, post-Golgi counter-screen. efflux-deficient yeast background strain, growth absorbance A615, 16 h. inhibition, % at 10 µM. actives 5% (n = 98,000). AID 738
CYP2C19 inhib = human CYP2C19 inhibition; AID 778; CYP2C19 Supersomes, luciferin-H EGE luminescence, 30 min; inhibition, % at 5 µM; P33261; actives 21% (n = 96,000);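 active means CYP2C19 inhibition above a set limit at 5 µM in the primary screen, cut at about 50% in these data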;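 further: plate controls were negative control wells for no effect and 2.5 mM tranylcypromine positive control for full effect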
Target sequence (P33261 whole entry, looked up): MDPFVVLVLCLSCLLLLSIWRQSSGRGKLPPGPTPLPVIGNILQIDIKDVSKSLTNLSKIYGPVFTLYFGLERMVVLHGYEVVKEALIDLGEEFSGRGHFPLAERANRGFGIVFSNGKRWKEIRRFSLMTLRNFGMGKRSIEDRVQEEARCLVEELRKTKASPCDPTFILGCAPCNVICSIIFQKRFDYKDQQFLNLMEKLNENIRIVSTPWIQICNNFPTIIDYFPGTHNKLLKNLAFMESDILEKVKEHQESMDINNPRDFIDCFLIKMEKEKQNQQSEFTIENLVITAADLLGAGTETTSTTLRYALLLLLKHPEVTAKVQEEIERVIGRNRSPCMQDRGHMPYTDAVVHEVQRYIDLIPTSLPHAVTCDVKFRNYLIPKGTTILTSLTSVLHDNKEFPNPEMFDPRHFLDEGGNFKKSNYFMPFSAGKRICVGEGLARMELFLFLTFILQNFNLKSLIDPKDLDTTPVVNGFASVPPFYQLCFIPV
CYP2C9 inhib = blocks human cytochrome P450 2C9; P11712; CYP2C9 Supersomes, luciferin-H conversion, luminescence; inhibition, % at 5 µM; actives 20% (n = 96,000); AID 777;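 active means blocking of liver enzyme CYP2C9 beyond about 50% at 5 µM, limit read from the data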
CYP2C19 act = cytochrome P450 2C19 (human) activation; P33261; recombinant CYP2C19, luciferin-H EGE luminescence; stronger effect = higher value; 0 = fully inhibited enzyme, 1 = untreated enzyme; activation factor at 5 µM; 96,000 tested, under 10 active; AID 1025;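 active means activation factor of at least 2 at 5 µM in the primary screen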;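 further: 0 = wells with 2.5 mM tranylcypromine and 1 = vehicle-only wells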
CYP2C9 act = CYP2C9 (human) activation. actives 1.4% (n = 96,000). activation factor at 5 µM. AID 1024. recombinant CYP2C9, luciferin-H conversion, luminescence; stronger effect = higher value; factor 1 = untreated enzyme, 0 = blocked. P11712;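 active means activation factor of 2 or more for CYP2C9 at a 5 µM dose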;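 further: 0 = sulfaphenazole-blocked wells and 1 = vehicle-only wells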
PostGolgi yeast = growth inhibition of a yeast mutant, post-Golgi transport screen. post-Golgi transport phenotypic cell assay. inhibition, % at 10 µM. actives 0.9% (n = 98,000);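 further: yeast cells grown in 1536-well plates; yeast grown about 18 h at 30C before absorbance read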
* hit, by the source's call; . = no result given. Unless noted, no stated cut-off is given here; in the data, active means inhibition above about 30%; inactive means the rest.

SMILES	PostGolgi ctrl	CYP2C19 inhib	CYP2C9 inhib	CYP2C19 act	CYP2C9 act	PostGolgi yeast
CCOC(=O)c1nnc(-c2ccc(C)cc2)nc1Oc1ccc(Cl)cc1Cl	35.0*	33.4	39.4	0.7	0.6	11.9
Cc1ccc(NCc2nnc(SCC(=O)N3CCCc4ccccc43)o2)c(C)c1	23.3	4.2	8.8	1	0.9	-3.6
CCOC(=O)C(CC)n1cnc2c(nnn2-c2ccc(C)cc2)c1=O (centres undefined)	7.0	16.9	50.3*	0.8	0.5	-0.5
FC(F)(F)c1nc(N2CCCC2)ncc1-c1nnnn1-c1ccc(Cl)cc1	57.5*	89.6*	39.1	0.1	0.6	21.6
c1ccc(Nc2nc(-c3cccnc3)cs2)nc1	4.1	11.1	-5.3	0.9	1.1	-1.0
Cc1cccc(Cn2cc(/C=C/[N+](=O)[O-])c3ccccc32)c1	61.4*	18.8	-5.1	0.8	1.1	11.3
COc1ccc(-c2ccnc3nc(Sc4ncc(C(F)(F)F)cc4Cl)nn23)cc1	39.7*	29.6	51.6*	0.7	0.5	-6.6
CCC(=O)c1ccc(OCCn2cncn2)cc1	17.9	51.9*	66.8*	0.5	0.3	-4.0
CC1CCc2cc(F)ccc2N1C(=O)C1(C)CC1(Cl)Cl (centres undefined)	17.0	56.4*	35.8	0.4	0.6	-2.2
CC1CC(C)CN(CCOc2ccc(Cl)cc2Cl)C1 (centres undefined)	29.4	98.4*	6.9	0	0.9	89.4*
Cc1cccc(Cn2c(=O)n(-c3ccc(CC(=O)NCc4ccco4)cc3)c(=O)c3sccc32)c1	3.2	-15.1	-1.7	1.2	1	3.5
COc1cc(-c2nnc(COc3ccc4ccccc4c3)o2)cc(OC)c1OC	2.9	45.9	49.1	0.5	0.5	-3.4
CC1Cc2cc(C3(O)C(=O)c4ccccc4C3=O)ccc2N1 (centres undefined)	1.4	60.2*	-142.1	0.4	2.4*	4.3
COC(=O)Cn1nc(-c2ccc(C)c(S(=O)(=O)N(C)C)c2)c2ccccc2c1=O	10.6	20.0	59.0*	0.8	0.4	21.8
Cc1[nH]nc2c1C1(CCN(Cc3ccccc3)CC1)C(C#N)=C(N)O2	-4.3	29.3	22.2	0.7	0.8	-10.1
Nc1ccc(-n2ccnc2)cc1	-7.9	57.5*	51.6*	0.4	0.5	-2.6
COc1ccccc1S(=O)(=O)Cc1ccc(C(=O)N2CCCC2)o1	-0.8	6.4	-16.3	0.9	1.2	-7.8
Cc1nn(Cc2ccccc2)c(C)c1NC(=O)c1noc2c1CCc1ccccc1-2	17.6	37.7	61.2*	0.6	0.4	-10.8
O=c1[nH]c2cc3c(cc2cc1CN(CC1CCCO1)S(=O)(=O)c1ccccc1)OCCO3 (centres undefined)	0.0	8.9	25.2	0.9	0.7	-1.6
COc1ccc(Cl)cc1N1C(=O)C2CCCN2C1c1ccc(F)cc1 (centres undefined)	5.3	49.2	-97.6	0.5	2*	12.2
COc1ccc(C(=O)Oc2cc(/C=N/NC(N)=S)ccc2OC)cc1	7.1	1.5	0.6	1	1	16.6
CCOc1cc(-c2noc(N)c2C#N)cc(OCC)c1OCC	29.6	42.5	53.0*	0.6	0.5	1.5
CCOC(=O)c1c(C)oc2c1c(C=NCc1ccccn1)c(O)c1ccccc12	9.9	63.6*	85.9*	0.4	0.1	1.7
COc1ccc(N2C(=O)C3CCCN3C2c2ccc(Cl)cc2)cc1 (centres undefined)	4.5	7.2	15.6	0.9	0.8	11.5
O=S(=O)(c1ccc2oc3ccccc3c2c1)N1CCOCC1	0.3	-24.4	-9.8	1.2	1.1	23.2
SMILES	PostGolgi ctrl	CYP2C19 inhib	CYP2C9 inhib	CYP2C19 act	CYP2C9 act	PostGolgi yeast
CC(Oc1ccccc1)C(=O)NC1CC(C)(C)NC(C)(C)C1 (centres undefined)	0.6	-11.1	-6.0	1.1	1.1	8.1
Cc1nnc(NC(=O)c2c(F)cccc2F)s1	-2.4	3.2	9.5	1	0.9	-4.6
Cc1onc(-c2ccccc2Cl)c1C(=O)OCn1nnc2ccccc2c1=O	14.1	33.4	3.9	0.7	1	0.0
O=C(NCCNS(=O)(=O)c1ccccc1)N1CCOCC1	25.2	-5.1	1.1	1.1	1	-8.0
COc1ccc(S(=O)(=O)N(CC(=O)N/N=C/c2cccs2)c2ccc(C)cc2)cc1OC	-2.8	99.2*	46.9	0	0.5	16.6
O=C(COC(=O)CCNS(=O)(=O)c1ccc2c(c1)OCCO2)NC1CCCc2ccccc21 (centres undefined)	0.6	62.0*	-18.5	0.4	1.2	-2.3
COc1cc(=O)[nH]c(SCc2c(F)c(F)c(F)c(F)c2F)n1	52.8*	26.8	50.5*	0.7	0.5	11.4
CSc1ncc(Cl)c(C(=O)C(C#N)c2nc3c(C)cc(C)cc3c(=O)[nH]2)n1 (centres undefined)	21.9	.	.	.	.	-2.1
CCc1ccc2c(c1)CCCN2C(=O)c1ccccc1C(=O)O	3.2	49.2	32.7	0.5	0.7	2.7
Cc1cc(N)n2ncc(-c3cccc(Br)c3)c2n1	33.1*	38.9	71.5*	0.6	0.3	0.5
Cc1nc2sc(C(c3cccs3)N3CCN(c4ccccc4)CC3)c(O)n2n1 (centres undefined)	.	9.3	5.3	0.9	0.9	.
C=CCSc1ncccc1C(=O)O	0.6	6.8	9.8	0.9	0.9	-8.4
COc1ccc(OC)c(S(=O)(=O)N2CCN(C34CC5CC(CC(C5)C3)C4)CC2)c1	2.7	15.9	-23.8	0.8	1.2	0.2
Cc1ccc(S(=O)(=O)N(C)CC(=O)OCc2nnc(-c3ccccc3)o2)cc1	7.8	4.1	-3.6	1	1	-3.4
CCOC(=O)CSc1cc(=O)n(CC)c2ccccc12	7.3	-0.2	-9.1	1	1.1	-5.9
Cc1nc(C)c(-c2csc(Nc3cccnc3)n2)s1	1.4	25.6	20.3	0.7	0.8	-6.5
CCOC(=O)C1CCN(C(=O)CSc2ccccc2)CC1	7.0	64.0*	30.7	0.4	0.7	-0.3
CCOc1ccc(C(=O)NCCCn2ccnc2)cc1	0.3	93.3*	24.9	0.1	0.8	15.2
CCOC(=O)C1CCN(C(=O)CC(C)c2ccccc2)CC1 (centres undefined)	17.5	18.9	4.5	0.8	1	-13.7
CS(=O)(=O)c1nc(-c2ccco2)cc(C(F)(F)F)n1	47.8*	-4.2	-2.8	1	1	-0.3
CCOc1ccccc1C1C(C#N)=C(N)SC(N)=C1C#N	4.9	51.5*	-7.2	0.5	1.1	0.3
Cc1noc2c1C(c1ccc(N(C)C)cc1)C1=C(CC(C)(C)CC1=O)N2 (centres undefined)	11.1	76.2*	20.5	0.2	0.8	-2.7
COCCNC(=O)c1onc(CSc2cc(C)ccc2C)c1C(=O)O	15.1	7.6	30.5	0.9	0.7	-3.2
Clc1ccccc1-c1nn2c(-c3ccccn3)nnc2s1	18.1	59.6*	13.6	0.4	0.9	9.9
O=C(CN1C(=O)COc2ccccc21)N(CCCN1CCOCC1)CC1CC=CCC1 (centres undefined)	5.9	-6.8	-9.7	1.1	1.1	2.7
COc1ccc(S(=O)(=O)N(CCCN2CCOCC2)Cc2cccc(OC)c2OC)cc1	18.3	58.3*	5.9	0.4	0.9	-6.8
CSc1nc2ccccc2n1CC(=O)Nc1ccccc1	-1.3	93.1*	78.9*	0.1	0.2	1.7
COc1cc(C(=O)O)ccc1OCc1c(C)noc1C	8.0	-21.3	-6.8	1.2	1.1	4.9
